Data as given in PubChem BioAssay (EPA / NIEHS).
Records with an inconclusive call do not appear. The source made the active and inactive calls. How the source made its calls: active means hit-call score of the fitted dose curve at least 0.9, where 1 is the maximum; inconclusive means response in the unintended direction; inactive means score below 0.9.

Biological target: Peroxisome proliferator-activated receptor gamma (Homo sapiens) (UniProt P37231)
Experiment: NVS_NR_hPPARg: NovaScreen (NVS) Nuclear Receptor Binding Assay for human Peroxisome Proliferator-activated Receptor gamma (PPARg) (AID 2283370)
Procedure: NVS_NR_hPPARg is a biochemical, single-readout assay that uses extracted gene-proteins in a cell-free assay. Measurements were taken 2 hours after chemical dosing in a 384-well plate.NVS_NR_hPPARg is one of one assay component(s) measured or calculated from the NVS_NR_hPPARg assay. It is designed to make measurements of fluorescent polarization, a form of binding reporter, as detected with fluorescence polarization signals by Fluorescence Polarization technology.Data from the assay component NVS_NR_hPPARg was analyzed into 1 assay endpoint. This assay endpoint, NVS_NR_hPPARg, was analyzed in the positive analysis fitting direction relative to DMSO as the negative control and baseline of activity. Using a type of binding reporter, loss-of-signal activity can be used to understand changes in the binding as they relate to the gene PPARG. Furthermore, this assay endpoint can be referred to as a primary readout, because the performed assay has only produced 1 assay endpoint. To generalize the intended target to other relatable targets, this assay endpoint is annotated to the nuclear receptor intended target family, where the subfamily is non-steroidal.
Binding assays used specific radioligands (tritiated, iodinated) with non-radioactive competitive displacement ligands in agonist or antagonist protocols (as indicated) and various reference compounds and inhibitors to titrate specific binding to receptors and transporters. Most enzyme assays (CYPs, kinases, phosphatases, proteases, HDACs) used recombinant protein and specific substrates (fluorescence mostly, some colorimetric and radioactive) and inhibitors, followed by a biochemical separation of substrate and product. All assays for the biochemical HTS were initially run in duplicate at a single concentration (10 uM for CYP450 assays and 25 uM for all others). […] Each assay was run with positive and negative controls, and concurrent controls on every plate. The follow-up (secondary) screen tested active chemical-pairs in concentration series, as well as a few additional assays not tested in the primary screen, some selected negative inactives, and several cases re-run in the concentration series for confirmatory purposes.

Chain of Peroxisome proliferator-activated receptor gamma (Homo sapiens) (P37231 whole entry, looked up): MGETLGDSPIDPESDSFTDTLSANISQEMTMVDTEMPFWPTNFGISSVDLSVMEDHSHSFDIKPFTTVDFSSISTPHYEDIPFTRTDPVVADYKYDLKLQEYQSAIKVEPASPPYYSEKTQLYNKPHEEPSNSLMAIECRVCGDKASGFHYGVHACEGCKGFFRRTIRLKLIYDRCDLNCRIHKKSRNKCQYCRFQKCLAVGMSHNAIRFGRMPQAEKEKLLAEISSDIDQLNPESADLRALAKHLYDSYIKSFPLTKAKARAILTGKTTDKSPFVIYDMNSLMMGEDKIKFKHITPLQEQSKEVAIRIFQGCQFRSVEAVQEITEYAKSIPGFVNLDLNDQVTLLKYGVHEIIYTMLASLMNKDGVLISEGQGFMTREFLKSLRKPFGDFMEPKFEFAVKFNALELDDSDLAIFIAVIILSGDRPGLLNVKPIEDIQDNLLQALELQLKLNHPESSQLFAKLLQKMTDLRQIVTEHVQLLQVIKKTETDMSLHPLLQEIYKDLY

Compound | outcome | AC50
O=C(Oc1ccccc1)c1ccc(O)cc1 | inactive | 
O=Nc1ccc(Nc2ccccc2)cc1 | inactive | 
CCCCC(CC)COC(=O)/C=C\C(=O)OCC(CC)CCCC (stereo not drawn) | inactive | 
CCCCCCCCCCCCCCCC(=O)OC[C@H](O)[C@H]1OC(=O)C(O)=C1O |  | 25 µM (active)
OCCN1CCNCC1 | inactive | 
CC(C)CCCCCCCOC(=O)c1ccc(C(=O)OCCCCCCCC(C)C)c(C(=O)OCCCCCCCC(C)C)c1 | inactive | 
OC1OC[C@@H](O)[C@H](O)[C@H]1O (stereo partly drawn) | inactive | 
CCCCCCCCCCCCCOS(=O)(=O)O |  | 0.832 µM (active)
O=C1C(c2[nH]c3ccc(S(=O)(=O)O)cc3c2O)=Nc2ccc(S(=O)(=O)O)cc21 | inactive | 
CCCC/C=C\CCCCCCCCCC=O | inactive | 
O=C[C@@H](O)[C@H](O)[C@H](O)CO | inactive | 
CCCCCCCCCCCCCCCC(=O)O | inactive | 
CCCCCCCCCCCCCC(=O)O | inactive | 
CCC/C=C/C=O | inactive | 
CCCCCC(CO)CCC (stereo not drawn) | inactive | 
COC(C)CCO (stereo not drawn) | inactive | 
BrC1CCC(Br)C(Br)CCC(Br)C(Br)CCC1Br (stereo not drawn) | inactive | 
c1ccc(CCCc2ccccn2)cc1 | inactive | 
